According to PubChem BioAssay (EPA / NIEHS):
A structure can be active in one record and inactive in another. Calls of active or inactive are those of the source. The calls were made as follows: active = hit-call score of the fitted dose curve at least 0.9, where 1 is the maximum; inactive = score below 0.9.

Columns and labels:
[1] = read-out: Tissue Factor, F3 (gene 2152); assay: BSK_CASM3C_TissueFactor: BioMAP Diversity Plus: CASM3C Assay for Tissue Factor Biomarker Activity (AID 2283052); conditions: primary human coronary artery smooth muscle cells; actives raise or lower the signal;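 also: cell surface tissue factor protein level read by ELISA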
[2] = read-out: Interferon-gamma inducible Protein 10 (IP10), CXCL10 (gene 3627); assay: BSK_hDFCGF_IP10: BioMAP Diversity Plus: hDFCGF Assay for Interferon-gamma inducible Protein 10 (IP10) Biomarker Activity (AID 2283053); conditions: primary human foreskin fibroblasts; actives raise or lower the signal
How it was run: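 IP-10 levels, quantified by ELISA, are taken from human foreskin fibroblast cultures 24 h after chemical treatment, with DMSO serving as negative control and baseline for bidirectional analysis.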

[3] = read-out: Urokinase-type plasminogen activator receptor (uPAR), PLAUR (gene 5329); assay: BSK_CASM3C_uPAR: BioMAP Diversity Plus: CASM3C Assay for Urokinase-type plasminogen activator receptor (uPAR) Biomarker Activity (AID 2283054); conditions: primary human coronary artery smooth muscle cells; actives raise or lower the signal;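 also: cell-surface uPAR protein level quantified by ELISA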
[4] = read-out: Vascular cell adhesion molecule 1 (VCAM1), VCAM1 (gene 7412); assay: BSK_CASM3C_VCAM1: BioMAP Diversity Plus: CASM3C Assay for Vascular cell adhesion molecule 1 (VCAM1) Biomarker Activity (AID 2283055); conditions: primary human coronary artery smooth muscle cells; actives raise or lower the signal;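 also: VCAM-1 protein level quantified by ELISA on the cells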
[5] = read-out: Collagen III, COL3A1 (gene 1281); assay: BSK_hDFCGF_CollagenIII: BioMAP Diversity Plus: hDFCGF Assay for Collagen III Biomarker Activity (AID 2283056); conditions: primary human foreskin fibroblasts; actives raise or lower the signal
How it was run: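 Human foreskin primary fibroblasts were exposed to test chemicals for 24 h, after which collagen III was quantified by ELISA. Activity was fitted bidirectionally against DMSO as negative control and baseline.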

[6] = read-out: Epidermal growth factor receptor (EGFR), EGFR (gene 1956); assay: BSK_hDFCGF_EGFR: BioMAP Diversity Plus: hDFCGF Assay for Epidermal growth factor receptor (EGFR) Biomarker Activity (AID 2283057); conditions: primary human foreskin fibroblasts; actives raise or lower the signal
How it was run: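 Measured by ELISA: EGFR levels on primary human foreskin fibroblasts 24 h after chemical treatment, analysed relative to DMSO with bidirectional fitting.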

[7] = read-out: Interleukin-8 (IL8), CXCL8 (gene 3576); assay: BSK_hDFCGF_IL8: BioMAP Diversity Plus: hDFCGF Assay for Interleukin-8 (IL8) Biomarker Activity (AID 2283058); conditions: primary human foreskin fibroblasts; actives raise or lower the signal
How it was run: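 hDFCGF human dermal fibroblasts; 24 h chemical exposure; IL-8 by ELISA; bidirectional curve fit vs DMSO baseline; gain or loss of signal scored.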

[8] = BSK_hDFCGF_Proliferation: Cell Proliferation Assessment in the BioMAP Diversity Plus: hDFCGF Assay (AID 2283059); conditions: primary human foreskin fibroblasts;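 also: curves fitted for both rise and fall of signal versus DMSO baseline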
How it was run: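 Total protein read at 560 nm after 0.1% SRB staining of TCA-fixed human skin fibroblasts, […]. Activity is fitted in both directions relative to DMSO as baseline.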

[9] = read-out: Macrophage colony-stimulating factor (MCSF), CSF1 (gene 1435); assay: BSK_hDFCGF_MCSF: BioMAP Diversity Plus: hDFCGF Assay for Macrophage colony-stimulating factor (MCSF) Biomarker Activity (AID 2283060); conditions: primary human foreskin fibroblasts; actives raise or lower the signal
How it was run: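 Human foreskin primary fibroblasts were treated with test chemical for 24 h, and M-CSF was then measured by ELISA. Data were fitted bidirectionally against DMSO as the negative control and activity baseline.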

[10] = BSK_hDFCGF_SRB: Viability Assessment in the BioMAP Diversity Plus: hDFCGF Assay (AID 2283061); conditions: primary human foreskin fibroblasts;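 also: cells exposed to compound for 24 h before the read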
How it was run: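 Human foreskin primary fibroblasts were treated with compound and assessed 24 h after dosing. Total protein was measured by sulforhodamine B staining (0.1% SRB after 10% TCA fixation, 560 nm read) as a cytotoxicity marker, with bidirectional fitting against DMSO baseline.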

[11] = read-out: Monokine induced gamma interferon (MIG), CXCL9 (gene 4283); assay: BSK_hDFCGF_MIG: BioMAP Diversity Plus: hDFCGF Assay for Monokine induced gamma interferon (MIG) Biomarker Activity (AID 2283063); conditions: primary human foreskin fibroblasts; actives raise or lower the signal
How it was run: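 ELISA read-out of MIG from primary human dermal fibroblasts 24 h post-dosing. Gain or loss of signal fitted bidirectionally, DMSO as baseline.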

[12] = read-out: Matrix Metallopeptidase 1 (MMP1), MMP1 (gene 4312); assay: BSK_hDFCGF_MMP1: BioMAP Diversity Plus: hDFCGF Assay for Matrix Metallopeptidase 1 (MMP1) Biomarker Activity (AID 2283064); conditions: primary human foreskin fibroblasts; actives raise or lower the signal
How it was run: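 hDFCGF primary fibroblasts (human foreskin); chemical added; 24 h; MMP1 by ELISA; bidirectional fit vs DMSO.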

[13] = read-out: Vascular cell adhesion molecule 1 (VCAM1), VCAM1 (gene 7412); assay: BSK_hDFCGF_VCAM1: BioMAP Diversity Plus: hDFCGF Assay for Vascular cell adhesion molecule 1 (VCAM1) Biomarker Activity (AID 2283065); conditions: primary human foreskin fibroblasts; actives raise or lower the signal
How it was run: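 Primary human foreskin fibroblasts (hDFCGF system) were dosed with chemical and VCAM-1 was measured by ELISA 24 h later. Bidirectional curve fitting used DMSO as negative control and activity baseline.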

[14] = read-out: Plasminogen activator inhibitor-1 (PAI1), SERPINE1 (gene 5054); assay: BSK_hDFCGF_PAI1: BioMAP Diversity Plus: hDFCGF Assay for Plasminogen activator inhibitor-1 (PAI1) Biomarker Activity (AID 2283066); conditions: primary human foreskin fibroblasts; actives raise or lower the signal
How it was run: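 PAI-1 levels, determined by ELISA, served as the endpoint in human foreskin fibroblast cultures exposed to compound for 24 h, with DMSO as baseline.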

[15] = read-out: Intercellular Adhesion Molecule 1 (ICAM1), ICAM1 (gene 3383); assay: BSK_KF3CT_ICAM1: BioMAP Diversity Plus: KF3CT Assay for Intercellular Adhesion Molecule 1 (ICAM1) Biomarker Activity (AID 2283067); conditions: primary human keratinocytes with fibroblasts; actives raise or lower the signal
How it was run: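 Human keratinocyte plus foreskin fibroblast primary co-culture was exposed to chemical for 24 h. ICAM-1 was then quantified by ELISA, and the data were fit bidirectionally against DMSO as the negative control and baseline.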

[16] = read-out: Interferon-gamma inducible Protein 10 (IP10), CXCL10 (gene 3627); assay: BSK_KF3CT_IP10: BioMAP Diversity Plus: KF3CT Assay for Interferon-gamma inducible Protein 10 (IP10) Biomarker Activity (AID 2283068); conditions: primary human keratinocytes with fibroblasts; actives raise or lower the signal
How it was run: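 Human keratinocyte plus foreskin fibroblast primary co-culture exposed to test chemical for 24 h; IP-10 measured by ELISA. Concentration-response fitted bidirectionally against DMSO control as baseline.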

[17] = read-out: Interleukin-1 alpha (IL1a), IL1A (gene 3552); assay: BSK_KF3CT_IL1a: BioMAP Diversity Plus: KF3CT Assay for Interleukin-1 alpha (IL1a) Biomarker Activity (AID 2283070); conditions: primary human keratinocytes with fibroblasts; actives raise or lower the signal
How it was run: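 Chemicals were dosed onto co-cultured human keratinocytes and foreskin fibroblasts, IL-1a was quantified by ELISA at 24 h, and activity was fitted in both directions relative to DMSO controls.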

[18] = read-out: TIMP metallopeptidase inhibitor 2 (TIMP2), TIMP2 (gene 7077); assay: BSK_KF3CT_TIMP2: BioMAP Diversity Plus: KF3CT Assay for TIMP metallopeptidase inhibitor 2 (TIMP2) Biomarker Activity (AID 2283071); conditions: primary human keratinocytes with fibroblasts; actives raise or lower the signal
How it was run: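 Keratinocyte–fibroblast co-culture, 24 h exposure; TIMP-2 ELISA, DMSO-normalised bidirectional fit. Parallel SRB (0.1%, TCA-fixed, 560 nm) total-protein staining gauges cytotoxicity.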

[19] = BSK_KF3CT_SRB: Viability Assessment in the BioMAP Diversity Plus: KF3CT Assay (AID 2283069); conditions: primary human keratinocytes with fibroblasts;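 also: fitted for both signal gain and loss against DMSO baseline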
How it was run: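 Keratinocytes co-cultured with foreskin fibroblasts (human primary); chemical added, 24 h; fix 10% TCA, stain 0.1% SRB, A560. Bidirectional fit vs DMSO.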

[20] = read-out: TIMP metallopeptidase inhibitor 1 (TIMP1), TIMP1 (gene 7076); assay: BSK_hDFCGF_TIMP1: BioMAP Diversity Plus: hDFCGF Assay for TIMP metallopeptidase inhibitor 1 (TIMP1) Biomarker Activity (AID 2283062); conditions: primary human foreskin fibroblasts; actives raise or lower the signal
How it was run: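 Primary human foreskin fibroblasts in the hDFCGF system were dosed with compound for 24 h, then TIMP-1 was measured by ELISA. Activity was fitted bidirectionally relative to DMSO control; parallel SRB staining assessed cytotoxicity.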

Measured: AC50

O=C(CC(=O)C(F)(F)C(F)(F)F)C(F)(F)F
inactive: [1] | [2] | [3] | [4] | [5] | [6] | [7] | [8] | [9] | [10] | [11] | [12] | [13] | [14] | [15] | [16] | [17] | [18]

FC(F)(F)C(F)(F)C(F)(F)C(F)(F)CCI
active: [11] 49.3 µM
inactive: [1] | [2] | [3] | [4] | [5] | [6] | [7] | [8] | [9] | [10] | [11] | [12] | [13] | [14] | [15] | [16] | [17] | [18]

C=C(C)C(=O)OCCC(F)(F)C(F)(F)C(F)(F)C(F)(F)C(F)(C(F)(F)F)C(F)(F)F
inactive: [1] | [2] | [3] | [4] | [5] | [6] | [7] | [8] | [9] | [10] | [11] | [12] | [13] | [14] | [15] | [16] | [19] | [17] | [18]

NC(=O)C(F)(F)C(F)(F)C(F)(F)C(F)(F)F
inactive: [1] | [2] | [3] | [4] | [5] | [6] | [7] | [8] | [9] | [10] | [20] | [11] | [12] | [13] | [14] | [15] | [16] | [17] | [18]

O=C(O)C(F)(F)C(F)(F)C(F)(F)F
inactive: [1] | [2] | [3] | [4] | [5] | [6] | [7] | [8] | [9] | [10] | [11] | [12] | [13] | [14] | [15] | [16] | [19] | [17] | [18]
